Assay results from article PMC11102866, “Nucleosome-bound NR5A2 structure reveals pioneer factor mechanism by DNA minor groove anchor competition”.
Residue numbers refer to the chain shown, from its start. Names and notes keep the numbering of the source.

B1: 62 (nucleosome)
DNA 1: ATCCTGGAGAATCCCGGTGCCGAGGCCGCTCAATTGGTCGTAGACAGCTCTAGCACCGCTTAAATCAAGGCCAGCGCTGTCCCCCGCGTTTTAACCGCCAAGGGGATTACTCCCTAGTCTCCAGGCACGTGTCAGATATATACATCCTGTGAT
DNA 2: ATCACAGGATGTATATATCTGACACGTGCCTGGAGACTAGGGAGTAATCCCCTTGGCGGTTAAAACGCGGGGGACAGCGCTGGCCTTGATTTAAGCGGTGCTAGAGCTGTCTACGACCAATTGAGCGGCCTCGGCACCGGGATTCTCCAGGAT
modifications: reconstituted with mouse histones H2A, H2B, H3.3 and H4
B2: 63 (nucleosome)
DNA 1: B1 DNA 1 with T65C, C66T, A67C, G69A, C71G, A73C, G74A
DNA 2: B1 DNA 2 with C80T, T81G, G83C, C85T, T87G, G88A, A89G
modifications: reconstituted with mouse histones H2A, H2B, H3.3 and H4
B3: 8 (nucleosome)
DNA 1: ATCCTGGAGATCAAGGCCACCGAGGCCGCTCAATTGGTCGTAGACAGCTCTAGCACCGCTTAAACGCACGTACGCGCTGTCCCCCGCGTTTTAACCGCCAAGGGGATTACTCCCTAGTCTCCAGGCACGTGTCAGATATATACATCCTGTGAT
DNA 2: ATCACAGGATGTATATATCTGACACGTGCCTGGAGACTAGGGAGTAATCCCCTTGGCGGTTAAAACGCGGGGGACAGCGCGTACGTGCGTTTAAGCGGTGCTAGAGCTGTCTACGACCAATTGAGCGGCCTCGGTGGCCTTGATCTCCAGGAT
modifications: reconstituted with mouse histones H2A, H2B, H3.3 and H4
B4: 60 (nucleosome)
DNA 1: ATCCTGGAGAATCCCGGTGCCGAGGCCGCTCAATTGGTCGTAGACAGCTCTAGCACCGCTTATCAAGGCCAACGCGCTGTCCCCCGCGTTTTAACCGCCAAGGGGATTACTCCCTAGTCTCCAGGCACGTGTCAGATATATACATCCTGTGAT
DNA 2: ATCACAGGATGTATATATCTGACACGTGCCTGGAGACTAGGGAGTAATCCCCTTGGCGGTTAAAACGCGGGGGACAGCGCGTTGGCCTTGATAAGCGGTGCTAGAGCTGTCTACGACCAATTGAGCGGCCTCGGCACCGGGATTCTCCAGGAT
modifications: reconstituted with mouse histones H2A, H2B, H3.3 and H4
B5: 66 (nucleosome)
DNA 1: B1 DNA 1 with T65C, C66G, A67C, G69T, G70C, C71A, C72A, A73G, G76C, C77A
DNA 2: B4 DNA 2 with G77T, C78G, G81C, G85A, C86T, C87G, T88C, T89G, G90T, A91T
modifications: reconstituted with mouse histones H2A, H2B, H3.3 and H4
B6: 61 (nucleosome)
DNA 1: B4 DNA 1 with T63A, C64T, A65C, G67A, C69G, A71C
DNA 2: B4 DNA 2 with T83G, G85C, C87T, T89G, G90A, A91T
modifications: reconstituted with mouse histones H2A, H2B, H3.3 and H4
B7: 64 (nucleosome)
DNA 1: ATCCTGGAGAATCCCGGTGCCGAGGCCGCTCAATTGGTCGTAGACAGCTCTAGCACCGCTTAAACGTCAAGGCCAGCTGTCCCCCGCGTTTTAACCGCCAAGGGGATTACTCCCTAGTCTCCAGGCACGTGTCAGATATATACATCCTGTGAT
DNA 2: ATCACAGGATGTATATATCTGACACGTGCCTGGAGACTAGGGAGTAATCCCCTTGGCGGTTAAAACGCGGGGGACAGCTGGCCTTGACGTTTAAGCGGTGCTAGAGCTGTCTACGACCAATTGAGCGGCCTCGGCACCGGGATTCTCCAGGAT
modifications: reconstituted with mouse histones H2A, H2B, H3.3 and H4
B8: 65 (nucleosome)
DNA 1: B7 DNA 1 with T67C, C68T, A69C, G71A, C73G, A75C, G76A
DNA 2: B7 DNA 2 with C78T, T79G, G81C, C83T, T85G, G86A, A87G
modifications: reconstituted with mouse histones H2A, H2B, H3.3 and H4
B9: 53 (nucleosome)
DNA 1: ATCCTGGAGAATCCCGGTGCCGAGGCCGCTCAATTGGTCGTAGACAGCTCTAGCATCAAGGCCACGCACGTACGCGCTGTCCCCCGCGTTTTAACCGCCAAGGGGATTACTCCCTAGTCTCCAGGCACGTGTCAGATATATACATCCTGTGAT
DNA 2: ATCACAGGATGTATATATCTGACACGTGCCTGGAGACTAGGGAGTAATCCCCTTGGCGGTTAAAACGCGGGGGACAGCGCGTACGTGCGTGGCCTTGATGCTAGAGCTGTCTACGACCAATTGAGCGGCCTCGGCACCGGGATTCTCCAGGAT
modifications: reconstituted with mouse histones H2A, H2B, H3.3 and H4
B10: 56 (nucleosome)
DNA 1: B1 DNA 1 with C59T, T60C, T61A, A63G, A64G, T65C, G69C, C71T, C72A, A73C
DNA 2: B9 DNA 2 with G87T, C88G, T90C, G91C, G92T, C93T, C94G, T95A, T96C, A98G
modifications: reconstituted with mouse histones H2A, H2B, H3.3 and H4
B11: 58 (nucleosome)
DNA 1: B7 DNA 1 with A62C, C65G, T67C, A70G, G71T, G72A, C74G, A75C
DNA 2: B7 DNA 2 with T79G, G80C, C82T, C83A, T84C, A87G, G89C, T92G
modifications: reconstituted with mouse histones H2A, H2B, H3.3 and H4
B12: 55 (nucleosome)
DNA 1: B9 DNA 1 with T56C, A58T, A59C, G60A, G61A, C62G, C63G, A64C, G66A
DNA 2: B9 DNA 2 with C88T, T90G, G91C, G92C, C93T, C94T, T95G, T96A, A98G
modifications: reconstituted with mouse histones H2A, H2B, H3.3 and H4
B13: 54 (nucleosome)
DNA 1: B9 DNA 1 with T56C, C57T, A58C, G60A, C62G, A64C, C65A
DNA 2: B9 DNA 2 with G89T, T90G, G92C, C94T, T96G, G97A, A98G
modifications: reconstituted with mouse histones H2A, H2B, H3.3 and H4
B14: 59 (nucleosome)
DNA 1: B4 DNA 1 with A62T, T63C, C64A, A66G, G68C, C70A, A71T
DNA 2: B4 DNA 2 with T83A, G84T, C86G, T88C, G90T, A91G, T92A
modifications: reconstituted with mouse histones H2A, H2B, H3.3 and H4
B15: 57 (nucleosome)
DNA 1: B1 DNA 1 with T61C, A64G, T65G, A67C, G69C, C71T, C72A, A73C
DNA 2: B1 DNA 2 with T81G, G82T, G83A, C85G, T87G, A89C, T90C, A93G
modifications: reconstituted with mouse histones H2A, H2B, H3.3 and H4

Tests used:
[1] = biological target: NR5A2 wild type;histone octamer (Homo sapiens;, UniProt O00482;C0HKE1;Q6ZWY9;P84244;P62806 1-541;2-130;2-126;2-136;2-103, |); test: SeEN-seq (EMSA of nucleosome library followed by sequencing); 0.8 uM human NR5A2; 20 mM Tris-HCl pH 7.5, 120 mM NaCl, 1 mM MgCl2, 10 uM ZnCl2, 1 mM DTT, 100 ug/ml BSA, room temperature, 30 min; 0.1 uM nucleosome library; high values mean tight binding
[2] = biological target: mouse Nr5a2 wild type;histone octamer (Mus musculus;, UniProt P45448;C0HKE1;Q6ZWY9;P84244;P62806 1-560;2-130;2-126;2-136;2-103, |); test: SeEN-seq (EMSA of nucleosome library followed by sequencing); 1.2 uM mouse Nr5a2; 20 mM Tris-HCl pH 7.5, 120 mM NaCl, 1 mM MgCl2, 10 uM ZnCl2, 1 mM DTT, 100 ug/ml BSA, room temperature, 30 min; 0.1 uM nucleosome library; high values mean tight binding

| Binder | binding signal [1] | binding signal [2] |
| --- | --- | --- |
| B1 | 1.24 log2 enrichment (bound/unbound, relative to Widom 601) | 1.27 log2 enrichment (bound/unbound, relative to Widom 601) |
| B2 | 1.09 log2 enrichment (bound/unbound, relative to Widom 601) | 1.1 log2 enrichment (bound/unbound, relative to Widom 601) |
| B3 | 2.08 log2 enrichment (bound/unbound, relative to Widom 601) | 1.69 log2 enrichment (bound/unbound, relative to Widom 601) |
| B4 | 0.819 log2 enrichment (bound/unbound, relative to Widom 601) | 0.573 log2 enrichment (bound/unbound, relative to Widom 601) |
| B5 | 1.05 log2 enrichment (bound/unbound, relative to Widom 601) | 1.15 log2 enrichment (bound/unbound, relative to Widom 601) |
| B6 | 0.699 log2 enrichment (bound/unbound, relative to Widom 601) | 0.779 log2 enrichment (bound/unbound, relative to Widom 601) |
| B7 | 0.83 log2 enrichment (bound/unbound, relative to Widom 601) | 0.992 log2 enrichment (bound/unbound, relative to Widom 601) |
| B8 | 0.891 log2 enrichment (bound/unbound, relative to Widom 601) | 1.14 log2 enrichment (bound/unbound, relative to Widom 601) |
| B9 | 1.03 log2 enrichment (bound/unbound, relative to Widom 601) | 1.17 log2 enrichment (bound/unbound, relative to Widom 601) |
| B10 | 0.684 log2 enrichment (bound/unbound, relative to Widom 601) | 0.45 log2 enrichment (bound/unbound, relative to Widom 601) |
| B11 | 0.651 log2 enrichment (bound/unbound, relative to Widom 601) | 0.747 log2 enrichment (bound/unbound, relative to Widom 601) |
| B12 | 1.2 log2 enrichment (bound/unbound, relative to Widom 601) | 0.957 log2 enrichment (bound/unbound, relative to Widom 601) |
| B13 | 0.993 log2 enrichment (bound/unbound, relative to Widom 601) | 1 log2 enrichment (bound/unbound, relative to Widom 601) |
| B14 | 0.92 log2 enrichment (bound/unbound, relative to Widom 601) | 0.823 log2 enrichment (bound/unbound, relative to Widom 601) |
| B15 | 0.552 log2 enrichment (bound/unbound, relative to Widom 601) | 0.504 log2 enrichment (bound/unbound, relative to Widom 601) |
